IDE exosite inh: insulin-degrading enzyme (human) exo-site inhibition. P14735. purified IDE, FL-6b probe fluorescence polarization; stronger effect = lower value. z-score at 20 µM. 17,000 compounds, 6.3% hits. AID 1259349;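 active = z-score of -3 or lower, meaning strong loss of probe binding signal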;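 also: His-tagged human IDE residues 42-1019 made in E. coli with 30 nM FL-6b probe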
Target sequence (P14735 42-1019 limits assumed): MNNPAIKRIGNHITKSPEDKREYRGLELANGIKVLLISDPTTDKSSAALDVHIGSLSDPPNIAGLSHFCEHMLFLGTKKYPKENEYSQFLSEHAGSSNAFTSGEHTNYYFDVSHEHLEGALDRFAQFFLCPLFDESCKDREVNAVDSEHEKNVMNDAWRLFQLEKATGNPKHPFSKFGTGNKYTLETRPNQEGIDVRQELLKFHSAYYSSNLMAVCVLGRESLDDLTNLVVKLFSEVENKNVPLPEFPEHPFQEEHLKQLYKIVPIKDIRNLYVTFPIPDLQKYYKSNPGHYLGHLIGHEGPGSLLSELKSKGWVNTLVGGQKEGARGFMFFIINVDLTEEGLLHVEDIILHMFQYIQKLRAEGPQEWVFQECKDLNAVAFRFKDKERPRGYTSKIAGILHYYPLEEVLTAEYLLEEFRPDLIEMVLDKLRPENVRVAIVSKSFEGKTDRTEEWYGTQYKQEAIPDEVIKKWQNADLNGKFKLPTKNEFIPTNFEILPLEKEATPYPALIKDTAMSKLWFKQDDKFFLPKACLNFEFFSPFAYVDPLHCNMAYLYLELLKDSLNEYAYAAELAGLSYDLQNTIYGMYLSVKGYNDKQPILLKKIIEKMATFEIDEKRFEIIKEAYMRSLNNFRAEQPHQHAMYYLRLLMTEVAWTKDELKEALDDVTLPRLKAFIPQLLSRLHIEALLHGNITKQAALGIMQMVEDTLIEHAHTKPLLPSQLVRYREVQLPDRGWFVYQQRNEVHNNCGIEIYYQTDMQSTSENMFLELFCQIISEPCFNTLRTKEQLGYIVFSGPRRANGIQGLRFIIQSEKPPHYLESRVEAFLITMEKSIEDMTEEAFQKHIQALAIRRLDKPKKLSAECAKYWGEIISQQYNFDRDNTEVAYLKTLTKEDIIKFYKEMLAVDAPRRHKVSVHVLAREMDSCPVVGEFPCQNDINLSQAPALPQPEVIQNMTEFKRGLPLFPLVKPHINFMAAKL
Numbers without * were called inactive; ! = a repeat was not active. This excerpt belongs to a sample that is enriched for hits.

SMILES | IDE exosite inh
N#C[C@H]1[C@H](c2ccc(-c3ccccc3F)cc2)[C@@H](CO)N1C(=O)C1CCC1 | 2.2
COc1cccc(C(=O)Nc2ccc3c(c2)C(=O)N(C)[C@@H]2CC[C@H](CC(=O)N[C@@H](C)c4ccccc4)O[C@H]2CO3)c1 | 0.24
COCC#Cc1ccc([C@H]2[C@H](CO)N3CCCCN(Cc4cncnc4)C[C@@H]23)cc1 | 3.8
N#C[C@@H]1[C@H](c2ccc(C#Cc3ccccc3F)cc2)[C@H](CO)N1C(=O)c1cccnc1 | -1.7
OC[C@@H]1[C@@H](c2ccc(Br)cc2)[C@H]2CN(Cc3cncnc3)CCCCN12 | 0.52
CCN1CC(=O)N2[C@@H](CO)[C@@H](c3ccc(Br)cc3)[C@@H]2C1 | 0.25
O=C(C1CCC1)N1CC(=O)N2[C@@H](CO)[C@@H](c3ccc(-c4cccnc4)cc3)[C@@H]2C1 | -0.57
N#C[C@@H]1[C@H](c2ccccc2C2=CCCC2)[C@@H](CO)N1C(=O)Cc1ccncc1 | 0.21
CO[C@@H]1CC[C@H]2CCN(C)C(=O)[C@@H](C)N(C)C(=O)c3cccc(C#N)c3OC[C@@H]1O2 | -0.11
O=C1CN(Cc2ccccc2)C[C@@H]2[C@@H](c3ccc(-c4ccccc4F)cc3)[C@H](CO)N12 | -0.48
COc1ccccc1C#Cc1ccc([C@@H]2[C@@H](CO)N(C(=O)C3CCCCC3)[C@H]2C#N)cc1 | -1.7
CO[C@H]1CN(C)C(=O)c2cc(NC(=O)C3CC3)ccc2OC[C@@H](C)N(Cc2cc(F)ccc2F)C[C@@H]1C | -1.1
COc1cccc(C#Cc2ccc([C@H]3[C@H]4CN(C(=O)c5ccncc5)CC(=O)N4[C@H]3CO)cc2)c1 | -1.6
COc1cccc(C#Cc2ccc([C@@H]3[C@H]4CN(C(=O)c5ccccc5)CC(=O)N4[C@H]3CO)cc2)c1 | 3.7
Cc1noc(C)c1S(=O)(=O)Nc1ccc2c(c1)CC(=O)N([C@@H](C)CO)C[C@H](C)[C@@H](CN(C)Cc1ccc(Oc3ccccc3)cc1)O2 | -4.3*
COCC(=O)N1CCCCN2[C@H](CO)[C@@H](c3ccc(-c4ccc(F)cc4)cc3)[C@H]2C1 | 1.3
COc1cc(CN2[C@@H]3CNC[C@H]2C3c2ccc(-c3cccc(C)c3)cc2)cc(OC)c1 (stereo partly drawn) | -7.2*
C[C@H](CO)N1C[C@H](C)[C@H](CN(C)C(=O)Nc2cccc3ccccc23)Oc2ncccc2C1=O | -3
COCC(=O)N(C)C[C@@H]1[C@H](c2ccc(-c3ccccc3)cc2)[C@@H](CO)N1C(C)=O | 3
Cc1ccccc1-c1ccc([C@@H]2[C@@H](CO)N3C(=O)CN(C(=O)Cc4ccccn4)C[C@H]23)cc1 | -5.8*
COc1ccccc1NC(=O)N1CCCCN2[C@H](CO)[C@H](c3ccc(C#CC4CCCC4)cc3)[C@@H]2C1 | 2.6
O=C(c1cccc(F)c1)N1CC(=O)N2[C@@H](CO)[C@H](c3ccc(C#Cc4ccc(F)cc4)cc3)[C@@H]2C1 | 3.4
COC(=O)C[C@@H]1CC[C@@H]2[C@H](COc3ccc(NC(=O)Nc4cccc(C#N)c4)cc3C(=O)N2C)O1 | -0.68
CCCN(C)C[C@@H]1OCCCC[C@H](C)Oc2ccc(NC(=O)CCCN(C)C)cc2C(=O)N([C@@H](C)CO)C[C@@H]1C | -0.38
CN1CCCCN2[C@H](C1)[C@H](c1ccc(C#Cc3ccccc3F)cc1)[C@@H]2CO | -3.9*
SMILES | IDE exosite inh
O=C(NC1CCCC1)N1CCCCN2[C@H](C1)[C@H](c1ccc(-c3ccncc3)cc1)[C@@H]2CO | 2.9
COc1ccc(-c2ccc([C@H]3[C@H](CO)N4C(=O)CN(C(=O)c5cccnc5)C[C@@H]34)cc2)cc1 | -1.8
O=C(C1CCOCC1)N1CC(=O)N2[C@H](C1)[C@H](c1ccc(/C=C/c3ccccc3)cc1)[C@@H]2CO | -3.3*
C[C@@H]1CN([C@H](C)CO)C(=O)c2cc(/C=C/c3ccccc3)cnc2O[C@@H]1CN(C)S(=O)(=O)c1ccccc1F | -2.1
N#C[C@H]1[C@@H](c2ccccc2)[C@@H](CO)N1C(=O)c1cccnc1 | 1.1
O=C(Nc1ccccc1F)N1[C@@H]2CNC[C@H]1C2c1ccc(-c2ccccc2)cc1 (stereo partly drawn) | 3
CCC(=O)N1CC(=O)N2[C@H](CO)[C@H](c3ccc(C#Cc4cccc(OC)c4)cc3)[C@H]2C1 | -9.8*
CC(C)NC(=O)Nc1ccc2c(c1)C(=O)N([C@H](C)CO)C[C@H](C)[C@@H](CN(C)C(=O)C1CCCCC1)OCCCC[C@H](C)O2 | 0.38
COc1ccccc1-c1ccc([C@H]2[C@@H](C#N)N(C(=O)C3CCOCC3)[C@H]2CO)cc1 | -6.9*
O=C(c1cccc(F)c1)N1CC(=O)N2[C@H](CO)[C@H](c3ccc(C#Cc4ccc(F)cc4)cc3)[C@H]2C1 | 3.9
Cc1noc(C)c1NC(=O)N1C[C@@H](O)COC[C@H]2O[C@@H](CC(=O)N[C@@H]3CCN(Cc4ccccc4)C3)CC[C@@H]21 | 0.006
COc1ccc(-c2ccc([C@H]3[C@H](C#N)N(C(=O)C4CCCC4)[C@H]3CO)cc2)cc1 | 0.47
O=C(C1CCOCC1)N1CC(=O)N2[C@H](C1)[C@H](c1ccc(Br)cc1)[C@@H]2CO | 3.1
CCN(C[C@H]1[C@H](c2ccc(C3=CCCCC3)cc2)[C@H](CO)N1CC1CC1)C(C)=O | 0.24
COc1ccccc1-c1ccc([C@H]2[C@@H](CO)N3CCCCN(C(=O)c4ccncc4)C[C@H]23)cc1 | -17*
Cc1ccccc1-c1ccc([C@H]2[C@H]3CN(C(=O)c4cccnc4)CC(=O)N3[C@H]2CO)cc1 | -2
COc1ccc2c3c([nH]c2c1)[C@H](CO)N(Cc1ccccc1)CC31CCN(C(=O)NC(C)C)CC1 | -1.8
C/C=C/c1ccc([C@@H]2[C@@H](CO)N(C(=O)CC)[C@@H]2CNC(=O)CC)cc1 | 0.66
COc1cccc(NC(=O)C[C@H]2CC[C@@H]3[C@H](COc4ccc(NC(=O)C5CC5)cc4C(=O)N3C)O2)c1 | -0.74
CCCC(=O)N1CC2(C1)CN(Cc1cccnc1)[C@H](CO)c1[nH]c3cc(OC)ccc3c12 | -3.1*
OC[C@H]1[C@@H](c2ccc(-c3ccccc3)cc2)[C@H]2CN(CCC(F)(F)F)CCCCN21 | 1.8
CN(C)CC(=O)N1CCCCN2[C@@H](CO)[C@@H](c3ccc(/C=C/c4ccccc4)cc3)[C@@H]2C1 | -12*
C/C=C/c1ccc([C@@H]2[C@@H](CO)N(C(=O)NC(C)C)[C@H]2CN(C)C(=O)CC)cc1 | 3.5
CC(=O)N1CC(=O)N2[C@H](CO)[C@@H](c3ccc(-c4ccc(C)cc4)cc3)[C@H]2C1 | 2
O=C1CNC[C@H]2[C@@H](c3ccc(C4=CCCCC4)cc3)[C@@H](CO)N12 | 0.042
SMILES | IDE exosite inh
CCCC#Cc1ccc([C@@H]2[C@@H](CO)N3CCCCN(S(=O)(=O)CC)C[C@H]23)cc1 | 3
CCCC#Cc1ccc2c(c1)O[C@H](CN(C)Cc1ccccn1)[C@H](C)CN([C@H](C)CO)S2(=O)=O | -0.18
CCCNC(=O)N1[C@@H]2CNC[C@H]1C2c1ccc(-c2ccc(C)cc2)cc1 (stereo partly drawn) | -3.2*!
O=C(c1cnccn1)N1CC(=O)N2[C@H](C1)[C@@H](c1ccc(C#CC3CC3)cc1)[C@@H]2CO | 0.45
COc1ccc2c3c(n(C)c2c1)[C@H](CO)N(S(C)(=O)=O)CC31CCN(C(=O)C2CCCC2)CC1 | 0.71
COc1cccc(NC(=O)N2C[C@H](O)COC[C@@H]3O[C@@H](CC(=O)N(C)C)CC[C@H]32)c1 | -0.31

Assay outcomes: PubChem BioAssay, Broad Institute
